From PubChem BioAssay (NCI) come the findings set out here.

“And” between values parts separate entries of the source, which are not always exact repeats. Equal entries are not always repeated. The panel holds about 79,000 compounds, 15% with a hit somewhere; the sample as a whole holds those more often. Some compounds were tested as several samples or in several runs, with calls that do not always agree. The source made the active and inactive calls. Cut-off read from the data, not from the text of the source: active = growth inhibition above about 70%; inactive = the rest.

A short description of test [1]: NCI Yeast Anticancer Drug Screen. Data for the rad50 strain (AID 155).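 Note: 0% = growth of vehicle-only cultures of the same strain.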 Particulars: S. cerevisiae rad50 strain growth inhibition; at 50.0 µM; stronger effect = higher value. The gist of the method:
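Cells are treated with compound, grown, and their growth is then scored against vehicle-only cultures of the same repair-deficient yeast strain.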

A short description of test [2]: NCI Yeast Anticancer Drug Screen. Data for the mec2-1 strain (AID 157). Particulars: S. cerevisiae mec2-1 strain, at 50.0 µM, stronger effect = higher value. The gist of the method: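 Mutant yeast (mec2-1) grown with compound; growth inhibition relative to vehicle control reported.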
The nature of test [3]: NCI Yeast Anticancer Drug Screen. Data for the sgs1 mgt1 strain (AID 161).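 Note: 0% = growth of cultures given vehicle only.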 Conditions: S. cerevisiae sgs1 mgt1 strain, at 50.0 µM, stronger effect = higher value. The gist of the method:
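Percent growth inhibition was derived by comparing compound-exposed mutant yeast with vehicle-exposed cultures. The strain carries alterations in DNA damage repair.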

Test [4] is described as follows: NCI Yeast Anticancer Drug Screen. Data for the cln2 rad14 strain (AID 165).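 Note: 0% = growth equal to vehicle treated cultures.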 Conditions: S. cerevisiae cln2 rad14 strain, at 50.0 µM, stronger effect = higher value. The gist of the method: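 Readout is yeast growth inhibition versus vehicle-treated controls, using a strain with cln2 and rad14 alterations exposed to compound.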
A short description of test [5]: NCI Yeast Anticancer Drug Screen. Data for the bub3 strain (AID 167). Conditions: S. cerevisiae bub3 mutant strain, at 50.0 µM, stronger effect = higher value. The gist of the method:
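Part of a panel of yeast mutants defective in DNA damage repair or cell cycle regulation. Each strain is grown with compound, and inhibition is calculated relative to solvent-treated cultures.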

Test [6] can be described thus: NCI Yeast Anticancer Drug Screen. Data for the mlh1 rad18 strain (AID 175). Particulars: S. cerevisiae mlh1 rad18 strain growth inhibition; at 50.0 µM; stronger effect = higher value. The gist of the method:
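Genetically defined yeast (DNA repair-deficient) exposed to compounds; growth inhibition determined relative to vehicle.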

For the compound `CCOC(=O)CC(=Nc1cc(C)on1)N(CC)CC`, the growth inhibition in test [1] was 0.95% (inactive); in test [2], -19.2% (inactive); in test [3], 6.3% (inactive); in test [4], 9.95% (inactive); in test [5], -9.75% (inactive); in test [6], -17.1% (inactive).

`C[N+](C)(C)Cc1ccc2ccccc2c1Br`: the growth inhibition in test [1] was 30.3% (inactive); in test [2], 7.05% (inactive); in test [3] it was 10.2% (inactive); in test [4] it was 10.3% (inactive); in test [5], 0.2% (inactive); in test [6], 20.6% (inactive).

In the case of `CCOC(=O)/C(=C/c1ccc[nH]1)P(=O)(OCC)OCC`, the growth inhibition is -28.6% (inactive) in test [1]; -26.1% (inactive) in test [2]; -31.8% (inactive) in test [3]; 5.65% (inactive) in test [4]; 6.6% (inactive) in test [5]; -42.1% (inactive) in test [6].

In the case of `NNC(=S)S`, the growth inhibition in test [1] was 27.9% (inactive) and -11.3% (inactive) and -7.8% (inactive); in test [2], 26.1% (inactive) and -14.6% (inactive) and -8.5% (inactive); in test [3] it was 6.1% (inactive) and -1.65% (inactive) and -21.6% (inactive); in test [4], 22.2% (inactive) and -24.2% (inactive) and -21.7% (inactive); in test [5], 26.2% (inactive) and 9.35% (inactive) and -27% (inactive); in test [6] it was 5.3% (inactive) and -2.15% (inactive) and -45.4% (inactive).

For `Cc1cccc(N)c1N`, the growth inhibition in test [1] was 24.1% (inactive); in test [2], -15.1% (inactive); in test [3], 11.1% (inactive); in test [4], 0.4% (inactive); in test [5], -0.45% (inactive); in test [6], 13.7% (inactive).

In the case of `Cc1ccc(C(=O)C2C(c3ccccc3)N2Cc2ccccc2)cc1` (centres undefined), the growth inhibition in test [1] was 13.8% (inactive); in test [2] it was 7.85% (inactive); in test [3], 35.4% (inactive); in test [4] it was -10.3% (inactive); in test [5], 30.6% (inactive); in test [6] it was 14.7% (inactive).

Consider `[Cl][Sn]([Cl])([c]1ccccc1)[c]1ccccc1`, for which the growth inhibition in test [1] was 0.95% (inactive) and 97.1% (active); in test [2] it was 29.9% (inactive) and 96.2% (active); in test [3] it was 41.5% (inactive) and 95.1% (active); in test [4], -35.4% (inactive) and 95.2% (active); in test [5] it was 48.4% (inactive) and 95.8% (active); in test [6] it was 51% (inactive) and 97.2% (active).

For the compound `C=CCC1(/C(=C\CC)CCC)C(=O)NC(=O)NC1=O`, the growth inhibition in test [1] was 15.1% (inactive); in test [2] it was -0.3% (inactive); in test [3] it was 1.75% (inactive); in test [4] it was -32% (inactive); in test [5] it was -0.2% (inactive); in test [6] it was 12.3% (inactive).

Consider `Cc1cc(Cl)ccc1[NH-].Cc1cc(Cl)ccc1[NH-].[Cl][Pt+2][Cl]`, for which the growth inhibition in test [1] is 35.3% (inactive); in test [2], 12.6% (inactive); in test [3], 30.8% (inactive); in test [4], 2.05% (inactive); in test [5] it was 18.3% (inactive); in test [6], 30.2% (inactive).

As to `O=[N+]([O-])c1ccc(C2C3C(c4ccccc4)=NCCCN32)cc1` (centres undefined), the growth inhibition in test [1] is -0.2% (inactive); in test [2], 12.2% (inactive); in test [3] it was -8% (inactive); in test [4], -15.2% (inactive); in test [5], -12.2% (inactive); in test [6] it was -14.7% (inactive).

With `CCN1CCC(O)(c2ccccc2)C(C(=O)c2ccccc2)C1` (centres undefined), the growth inhibition is 5.15% (inactive) in test [1]; -17.1% (inactive) in test [2]; 5.3% (inactive) in test [3]; 20.7% (inactive) in test [4]; -10.9% (inactive) in test [5]; 16.4% (inactive) in test [6].

With `C1CN([PH+](N2CC2)N2CC2)CCO1.C1CN([PH+](N2CC2)N2CC2)CCO1.[I][Pd][I]`, the growth inhibition in test [1] was 3.9% (inactive); in test [2], 6.7% (inactive); in test [3] it was -5.7% (inactive); in test [4], -8.05% (inactive); in test [5] it was 0% (inactive); in test [6], -4.4% (inactive).

As to `Nc1ccccc1C(=O)O`, the growth inhibition is 15.3% (inactive) in test [1]; 18.4% (inactive) in test [2]; 0.7% (inactive) in test [3]; 8.6% (inactive) in test [4]; 18.4% (inactive) in test [5]; 3.8% (inactive) in test [6].

Consider `CC(=O)c1ccc(-c2ccccc2)cc1`, for which the growth inhibition is -5.3% (inactive) in test [1]; 2.6% (inactive) in test [2]; 8.45% (inactive) in test [3]; 11.9% (inactive) in test [4]; 3.6% (inactive) in test [5]; 18.1% (inactive) in test [6].

In the case of `Cc1ccc(O)cc1`, the growth inhibition in test [1] is -27.4% (inactive); in test [2], 24.1% (inactive); in test [3], -22% (inactive); in test [4], -31.2% (inactive); in test [5], 1.1% (inactive); in test [6], -30.1% (inactive).

With `NS(=O)(=O)c1ccc([As](=O)(O)c2ccccc2)cc1`, the growth inhibition was 14.2% (inactive) in test [1]; -9.35% (inactive) in test [2]; 7.85% (inactive) in test [3]; 15.7% (inactive) in test [4]; 9.5% (inactive) in test [5]; -7.75% (inactive) in test [6].

For `CC1(C)OP(=O)(O)C=C1[Se]c1ccccc1`, the growth inhibition in test [1] was 19.2% (inactive); in test [2] it was 11.2% (inactive); in test [3] it was 24.4% (inactive); in test [4] it was 4.95% (inactive); in test [5], -3.2% (inactive); in test [6], 26.6% (inactive).

On to `O=C(O)C1C2C=Cc3ccccc3C21` (centres undefined), for which the growth inhibition is 4.5% (inactive) in test [1]; 2.9% (inactive) in test [2]; -11.3% (inactive) in test [3]; -26.6% (inactive) in test [4]; -6.2% (inactive) in test [5]; 6.45% (inactive) in test [6].

Turning to `CN(N=O)C(=O)NC1CCCCC1`, the growth inhibition in test [1] is -18.6% (inactive); in test [2] it was -0.25% (inactive); in test [3], -1.25% (inactive); in test [4] it was -4.45% (inactive); in test [5], -1.95% (inactive); in test [6], 13.8% (inactive).
